# HP1b chromo inh – inhibitors of HP1-beta chromodomain binding to methylated histone tails | AID 540317 | 0.56% of 390,000 active | Potency, µM (doses to about 114 µM), most hits filed as inhibitors | AlphaScreen HP1-beta / biotin-H3K9me3 peptide binding | P83916; note: nearly all actives have a fitted effect of over 70% in size
#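 Compound inhibition of the preformed complex between 50 nM HP1-beta and 50 nM biotinylated H3K9me3 peptide was read by AlphaScreen. Buffer was PBS pH 7.4 with 0.01% Tween-20. Incubations ran 30 min at room temperature, with 10 ug/mL donor/acceptor beads.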
# BAZ2B block – BAZ2B (human) inhibition | Q9UIF8 | Potency, µM (titrated, usually from 114 µM), most hits filed as inhibitors | AID 504333 | AlphaScreen BAZ2B-H3K14Ac peptide displacement | 4.4% of 360,000 active; note: nearly all actives have a fitted effect of over 60% in size
#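 AlphaScreen luminescence quantifies BAZ2B engagement of H3K14Ac peptide; the protein and biotinylated peptide are both at 50 nM final, buffer PBS pH 7.4 with 0.01% Tween-20, all steps at room temperature.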
# GLS inhibitor – inhibitors of human glutaminase (GLS); GLS enzymatic activity, qHTS titration; Potency, µM (titrated, usually from 45.5 µM), most hits filed as inhibitors; 0.21% of 410,000 active
# Target sequence (O94925 whole entry, looked up): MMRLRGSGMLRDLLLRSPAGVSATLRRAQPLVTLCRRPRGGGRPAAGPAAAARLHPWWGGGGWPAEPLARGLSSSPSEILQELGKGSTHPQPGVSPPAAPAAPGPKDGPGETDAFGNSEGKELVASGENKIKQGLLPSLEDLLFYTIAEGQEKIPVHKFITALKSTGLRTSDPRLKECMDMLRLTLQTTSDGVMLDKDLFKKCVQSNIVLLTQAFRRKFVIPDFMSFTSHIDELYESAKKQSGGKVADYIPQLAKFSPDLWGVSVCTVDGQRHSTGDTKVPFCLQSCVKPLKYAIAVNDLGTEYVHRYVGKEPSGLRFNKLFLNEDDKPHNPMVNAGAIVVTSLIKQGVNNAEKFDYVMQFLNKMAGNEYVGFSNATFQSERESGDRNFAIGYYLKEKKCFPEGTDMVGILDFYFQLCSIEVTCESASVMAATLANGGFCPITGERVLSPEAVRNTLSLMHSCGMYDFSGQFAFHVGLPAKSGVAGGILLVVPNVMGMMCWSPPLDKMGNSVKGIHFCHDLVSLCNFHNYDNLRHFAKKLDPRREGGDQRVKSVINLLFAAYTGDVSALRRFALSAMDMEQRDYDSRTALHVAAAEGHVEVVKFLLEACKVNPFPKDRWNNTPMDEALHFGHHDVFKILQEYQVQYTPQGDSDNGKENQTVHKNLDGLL
#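 Assay buffer: 45 mM KH2PO4 pH 8.2, 0.02% Tween-20. hKGA acts on L-glutamine (1 mM solution added); product glutamate is reported by an oxidase/peroxidase Amplex Red coupling, with fluorescence taken at baseline and 30 min.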
# JMJD2A Tudor – blocks the human JMJD2A Tudor domain. AID 504339. AlphaScreen JMJD2A-Tudor / H3K4me3 peptide binding. O75164. Potency, µM (doses to about 114 µM), actives largely listed as inhibitors. 4.4% of 390,000 active; note: nearly all actives have a fitted effect of over 50% in size
# G9a inh – blocks human histone lysine methyltransferase G9a. Q96KQ7. G9a H3K9 monomethylation, AlphaScreen, 2 h. Potency, µM (top dose mostly 102 µM), actives largely listed as inhibitors. 8.8% of 350,000 active; note: nearly all actives have a fitted effect of over 75% in size
#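 Quantitative HTS format: methyltransferase activity on a biotin-tagged H3K9 peptide is measured by AlphaScreen, using a rabbit anti-monomethyl-H3K9 antibody with streptavidin donor and anti-IgG acceptor beads. Final levels are 20 nM enzyme, 500 nM peptide, 20 uM SAM; 2 h RT.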
# Numbers stand for hits; i = inactive; ? = inconclusive; nt = no result shown; [ ] = dose if it differs, or a comment. A selection: hits, their analogues and other compounds. The true share with any hit is near 10%. Calls come from the whole dose curve; as a rule, active = well fitted curve in the direction sought with a large enough effect; inconclusive = small, poorly fitted or top-dose-only effect, or another doubt; inactive = no such curve, though single readings can be large; an effect the other way counts as inactive or inconclusive.
SMILES,HP1b chromo inh,BAZ2B block,GLS inhibitor,JMJD2A Tudor,G9a inh
COc1ccc(-n2c(CN3CCC(C)CC3)nc3ccc([N+](=O)[O-])cc3c2=O)c(OC)c1,i,?,i,i,?
COc1cccc(CN2CC(C(=O)NCc3cccc(Cl)c3)CCC2=O)c1 (centres undefined),i,i,i,i,nt
O=[N+]([O-])c1ccc(/C=N/Nc2nc(N3CCCCCC3)nc(N3CCCCCC3)n2)o1,i,?,i,?,10µM
CCC(=O)Nc1sc(C(=O)OC)c(C)c1C(=O)OC,i,i,?,i,28.2µM
C#Cc1ccc(NC(=O)C2(C)CCN2C(=O)Cc2ccc(C(C)C)cc2)cc1 (centres undefined),nt,nt,i,nt,nt
Cc1ccc(/C=N/Nc2ccc(C(=O)O)cc2)s1,i,?,i,i,14µM
CC1=C(C(=O)Nc2ccccc2)C(c2cccc(O)c2)n2nc(-c3ccccc3Cl)nc2N1 (centres undefined),i,i,i,i,i
Cc1cc(C)c2c(N=NN3CCOCC3)[nH]nc2n1,i,i,i,i,8.91µM
CCn1c(=O)c(C(=O)CN2CCN(S(=O)(=O)c3ccccc3)CC2)c(N)n(Cc2ccccc2)c1=O,i,i,i,?,i
CC(C)CC(c1nnnn1C1CCCC1)N1CCN(C(=O)c2ccco2)CC1 (centres undefined),i,79µM,i,50µM,i
CCOc1ccc(Nc2n[nH]c(=S)s2)cc1,i,i,i,?,i
CCN(CC)S(=O)(=O)c1ccc(/C=C/C(=O)OCC(=O)NCc2cccs2)cc1,i,i,i,i,i
O=c1cc(O)c2sc(Nc3ccc(F)c(Cl)c3)nc2[nH]1,i,i,?,i,28µM
C#CCOCCOCCOCCNc1nc(N2CCN(C(=O)C(CCC(=O)O)n3cc(C(N)CC(C)C)nn3)CC2)nc(N2CCN(C(=O)C(Cc3cc4ccccc4[nH]3)n3cc(C(N)Cc4ccc(O)cc4)nn3)CC2)n1 (centres undefined),i,45µM,i,56µM,i[12.7 µM]
COc1cc(/C=C2/NC(=O)N(CC(=O)Nc3cccc(C)c3)C2=O)ccc1OCC(N)=O,?,i,i,20µM,i
COc1ccc(CC(=O)NCc2ccco2)cc1OC,i,i,i,i,i[12.7 µM]
CN(NC(=O)CN1C(=O)c2ccccc2C1=O)C1=NS(=O)(=O)c2ccccc21,i,i,i,i,79µM
COc1cccc(-c2cc(NC(C)=O)c3ncc(-c4ccc(OC)c(OC)c4)n3c2)c1,nt,nt,i,nt,nt
Cc1c(CN(C)C)c2c(n1Cc1ccccc1)C(=O)c1ccc(Br)cc1-2,?,22.4µM,i,39.8µM,17.8µM
Cc1nc2sc(C(c3ccco3)N3CC(C)OC(C)C3)c(O)n2n1 (centres undefined),i,i,i,i,25µM
CN(C)CCCN(C(=O)c1ccc(S(=O)(=O)N2CCCCCC2)cc1)c1nc2c(F)cc(F)cc2s1,i,?,i,?,44.7µM
O=C(c1ccccc1)N1CCN(c2ccc([N+](=O)[O-])cc2-n2cccc2)CC1,i,28µM,i,?,nt
CN(Cc1ccccc1)C(=O)c1ccc(NC(=O)Cc2ccc(NC(=O)C3CCN(S(=O)(=O)c4cccc([N+](=O)[O-])c4)CC3)cc2)cc1,i,nt,i,i,nt
C[C@H](NC(=O)[C@@H]1CCCN1C(=O)[C@@H]1CCCN1C(=O)c1cccc2ccccc12)c1ccccc1,nt,nt,i,nt,nt
C#CCOCCOCCOCCNc1nc(N2CCN(C(=O)CCCCCCCCCCNC(=O)[C@H](CCCCN)n3cc(C[C@@H](C)CC)nn3)CC2)nc(N2CCN(C(=O)CCCCCCCCCCNC(=O)[C@H](CCCCN)n3cc(C[C@@H](C)CC)nn3)CC2)n1,70.8µM,nt,?,50.1µM,nt
SMILES,HP1b chromo inh,BAZ2B block,GLS inhibitor,JMJD2A Tudor,G9a inh
O=C(CSc1nnc(SCC(=O)c2ccco2)s1)c1ccco1,?,?,i,20µM,i
CC(NCCCSc1ccccc1)C(O)c1ccc(O)cc1 (centres undefined),nt,nt,i,nt,nt
CC(=C/c1ccccc1)/C=N/n1c(-c2ccncc2)n[nH]c1=S,?,?,?,10µM,i
O=C(/C=C/c1ccco1)Nc1nc(-c2ccccn2)cs1,44.7µM,28.2µM,i,50.1µM,22.4µM
CCn1c(N)c(C(=O)NCc2ccco2)sc1=S,?,?,i,?,10µM
CC(C)CN(C(=O)CSc1nnc2ccccn12)C1CCS(=O)(=O)C1 (centres undefined),i,i,i,i,i[2.33 µM]
CCN(C(=S)NC(=O)c1ccccc1Br)C1CCCCC1,i,?,i,i,i
O=C(NCCN1CCC(n2c(=O)[nH]c3ccccc32)CC1)c1ccc(F)cc1Cl,nt,nt,i,nt,nt
O=C(COc1coc(CN2CCN(c3cccc(Cl)c3)CC2)cc1=O)NC1CCCC1,i,i,i,i,i
Cc1cccc(C(=O)NC2CCN(C(=O)NCc3ccccc3)CC2)c1,i,i,i,?,11µM
CCc1cc2c(cc3c(=O)n(CC(=O)NC(C)C)nc(CC)n32)s1,i,i,i,i,i
CCCS(=O)(=O)N1CCN(c2ccccn2)CC1,i,i,i,i,i
Cc1cc(C)cc(NC(=O)CSc2oc(-c3cccs3)nc2S(=O)(=O)c2ccc(Br)cc2)c1,i,i,i,i,i

# Assay outcomes as filed in PubChem BioAssay.
